# Compounds without any hit were thinned out: in the full panel of roughly 83,000, 20% have a hit.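 Values shown are percent growth following 48 h exposure of cells in 96-well plates to a single concentration of compound; below 10 was considered active.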 Unmarked numbers belong to inactive results. The source made the active and inactive calls.
# Assays:
# Assay in all cases: NCI-60 one-dose screen, 48 h (100 = growth as untreated, 0 = no growth, -100 = all killed)
# [1] = system: SR leukemia; details: 10 µM unless noted
# [2] = system: RPMI-8226 leukemia
# [3] = system: OVCAR-8 ovarian
# [4] = system: OVCAR-5 ovarian
# [5] = system: OVCAR-4 ovarian
# [6] = system: SK-OV-3 ovarian
# [7] = system: OVCAR-3 ovarian
# [8] = system: HS 578T breast
# [9] = system: NCI/ADR-RES ovarian
# [10] = system: IGROV1 ovarian
structure (smiles),measurement,setting,value
Cn1cc(-c2cc(N)n3nc(-c4c[nH]c5ccc(Cl)cc45)cc3n2)c2cc(Br)cnc21,growth,[1],-40.9% (active)
same,growth,[2]; 10 µM unless noted,-43.6% (active)
same,growth,[3]; 10 µM unless noted,-60.1% (active)
same,growth,[4]; 10 µM unless noted,-61.2% (active)
same,growth,[5]; 10 µM unless noted,-54% (active)
same,growth,[6]; 10 µM unless noted,65.1%
same,growth,[7]; 10 µM unless noted,-81% (active)
same,growth,[8]; 10 µM unless noted,-16.2% (active)
same,growth,[9]; 10 µM unless noted,-54.7% (active)
N#C/C(=C1/C(=O)Nc2ccccc21)c1nnc(NC(=O)c2ccc(-n3c(=O)[nH]c4ccccc4c3=O)cc2)s1,growth,[1],17%
same,growth,[2]; 10 µM unless noted,11.5%
same,growth,[3]; 10 µM unless noted,40.2%
same,growth,[4]; 10 µM unless noted,63.5%
same,growth,[5]; 10 µM unless noted,31.2%
same,growth,[6]; 10 µM unless noted,75.1%
same,growth,[7]; 10 µM unless noted,25.6%
same,growth,[8]; 10 µM unless noted,55.6%
same,growth,[9]; 10 µM unless noted,22.9%
CC/C(=C(\c1ccc(O)cc1)c1ccc(OCCNC)cc1)c1ccccc1,growth,[2]; 1 µM,100%
same,growth,[2]; 10 µM,86.1%
same,growth,[3]; 1 µM,104%
same,growth,[3]; 10 µM,97.3%
same,growth,[4]; 1 µM,97.8%
same,growth,[4]; 10 µM,106%
same,growth,[5]; 1 µM,111%
same,growth,[5]; 10 µM,88.7%
same,growth,[6]; 1 µM,84.4%
same,growth,[6]; 10 µM,92.7%
same,growth,[10]; 1 µM,101%
same,growth,[10]; 10 µM,96.9%
same,growth,[7]; 1 µM,115%
same,growth,[7]; 10 µM,85.4%
same,growth,[8]; 1 µM,94.8%
same,growth,[8]; 10 µM,80.5%
same,growth,[9]; 1 µM,103%
same,growth,[9]; 10 µM,91.1%
CC1=C(C(=O)OC(C)C)C(c2ccc(O)cc2)NC(=O)N1 (stereo not given),growth,[2]; 10 µM unless noted,98.9%
same,growth,[3]; 10 µM unless noted,108%
same,growth,[4]; 10 µM unless noted,105%
same,growth,[5]; 10 µM unless noted,100%
same,growth,[6]; 10 µM unless noted,106%
same,growth,[10]; 10 µM unless noted,109%
same,growth,[7]; 10 µM unless noted,108%
same,growth,[9]; 10 µM unless noted,99.8%
Cc1cc(N=C(N)c2ccccc2)ccc1OCCCCCCCCn1ccnc1,growth,[1],0.698% (active)
same,growth,[4]; 10 µM unless noted,1.47% (active)
same,growth,[5]; 10 µM unless noted,37.5%
same,growth,[6]; 10 µM unless noted,16.7%
same,growth,[10]; 10 µM unless noted,6.54% (active)
same,growth,[8]; 10 µM unless noted,13.6%

# — PubChem BioAssay (NCI)
